We go through 31 compounds from PubChem BioAssay (NCATS).

Values joined by “and” are separate entries in the source; they are usually repeats but may differ in a detail not shown here. Equal entries are not always repeated. Results filed as inconclusive are left out. Active and inactive are the calls of the source. The call rests on the fitted dose curve; in most records, active means well fitted cell-killing curve with a large enough effect; inconclusive means small, poorly fitted or top-dose-only effect; inactive means flat fitted curve, though single readings scatter.
Potency means the concentration at half of the fitted maximal effect.

One test can be described thus: Cellular viability qHTS for adrenocortical cancer (ACC) cell line SW-13 (AID 1963989). Further: nearly all actives have a fitted effect of over 65% in size.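 On activity (max response): cells grown in serum-free medium with ITS supplement; on the % scale 0 is the no-effect control and ±100 the full control effect.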 Particulars: SW-13 ACC cells viability, CellTiter-Glo, 48 h; activity (max response): hits give low values. The procedure, abridged:
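Here, serum-free SW-13 cultures were dosed up to 46 uM. Following 48 h, ATP-dependent luminescence (CellTiter-Glo) reported viable cells, and logistic modeling produced IC50 values.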
Take `CC(C)(O)c1cc2nc(-c3cnc(N)nc3)nc(N3CCOCC3)c2s1`: the Potency is 1.26 µM (active).

As to `Nc1ccc(C(=O)Nc2cccc(-c3nc(N4CCOCC4)c4oc5ncccc5c4n3)c2)cn1`, the activity (max response) is -13.4% (inactive).

In the case of `CC(C)Nc1cc(-c2c[nH]c(C(=O)N[C@H](CO)c3cccc(Cl)c3)c2)c(Cl)cn1`, the Potency is 15.8 µM (active).

As to `N#Cc1c(NC(=O)c2cccc3ccccc23)sc2c1CCCC2`, the Potency was 0.282 µM (active).

In the case of `CC1=C[C@@H]2[C@@H]([C@@H](O)C[C@@]3(C)[C@H]2C[C@@H](C)[C@]3(O)C(=O)CO)[C@@]2(C)Cc3cnn(-c4ccccc4)c3C=C12`, the Potency was 22.4 µM (active).

As to `Cc1cc(C(=O)N2CCN(c3cccc(Cl)c3)CC2)n(-c2ccccc2)n1`, the Potency was 0.355 µM (active).

On to `Cc1ccc(S(=O)(=O)OCC(=O)Nc2ccc(C(=O)O)c(O)c2)cc1`, for which the activity (max response) was 6.62% (inactive).

On to `O=C(c1ccc(OCCN2CCCCC2)cc1)c1c(-c2ccc(O)cc2)sc2cc(O)ccc12`, for which the Potency is 20.6 µM (active) and 25.1 µM (active).

Take `CCC[C@H](N[C@@H](C)C(=O)N1[C@@H]2CCCC[C@H]2C[C@H]1C(=O)O)C(=O)OCC`: the activity (max response) is 2.75% (inactive).

The next test is described as follows: Cellular viability qHTS for adrenocortical cancer (ACC) cell line NCI-H295R (AID 1963990). Further: nearly all actives have a fitted effect of over 60% in size.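 On activity change, negative = viability loss: 0% = DMSO only wells and -100% = full killing with cytotoxic reference compound.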 The following applies: CellTiter-Glo ATP luminescence, 48 h; series mostly up to 46.1 µM. In short, it runs like this:
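Viability of NCI-H295R after 48 h of treatment (final up to 46 uM) measured through cellular ATP luminescence.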
Regarding `C=CC(=O)Nc1cccc(Oc2nc(Nc3ccc(N4CCN(C)CC4)cc3OC)ncc2Cl)c1`, the Potency is 8.91 µM (active).

In the case of `CS(=O)(=O)CCNCc1ccc(-c2ccc3ncnc(Nc4ccc(OCc5cccc(F)c5)c(Cl)c4)c3c2)o1`, the Potency was 23.1 µM (active) and 17.8 µM (active).

For `CC(=O)OCCN1C(=O)c2c(C)nc3ccc(S(=O)(=O)N4CCOCC4)cc3c2C1=O`, the Potency result is “inactive”.

On to `Cc1ccc(C(=O)N(CCCN)[C@@H](c2oc3cc(Cl)ccc3c(=O)c2Cc2ccccc2)C(C)C)cc1`, for which the Potency is 0.316 µM (active).

Take `CC(C)(S)[C@@H](N)C(=O)O`: the activity change, negative = viability loss was -1.21% [at 3.81 µM] (inactive).

`NC1(C(=O)N[C@@H](CCO)c2ccc(Cl)cc2)CCN(c2ncnc3[nH]ccc23)CC1`: the Potency is 5.62 µM (active).

On to `COc1cc(C(C)C)c2c(c1)S(=O)(=O)N(COc1cc(=O)n3cccc(OCCN4CCCCC4)c3n1)C2=O`, for which the Potency is 17.8 µM (active).

As for `CC1(C)[C@H](C(=O)O)N2C(=O)C[C@H]2S1(=O)=O`, the Potency result was “inactive”.

Regarding `Cn1c(NCCN(CCO)CCCc2ccc([N+](=O)[O-])cc2)cc(=O)n(C)c1=O`, the Potency result was “inactive”.

`CCOc1cc(N2CCC(O)CC2)ccc1Nc1ncc2c(n1)N(C)c1ccccc1C(=O)N2C`: the Potency was 10 µM (active).

As to `CCOc1ccc(Nc2nc(-c3c(C)nc4ccccn34)cs2)cc1`, the Potency was 0.708 µM (active).

With `CCc1nc(N)nc(N)c1-c1ccc(Cl)cc1`, the Potency was 2.59 µM (active) and 1.78 µM (active).

On to `CC(C)(O)c1cc2nc(-c3cnc(N)nc3)nc(N3CCOCC3)c2s1`, for which the Potency is 1 µM (active).

Consider `CCCCCNC(=O)N1CCC(CN(Cc2ccc(Cl)cc2)Cc2ccc([N+](=O)[O-])s2)C1` (stereo not drawn), for which the Potency was 28.2 µM (active).

For `Cc1cccc(-c2[nH]c(C(C)(C)C)nc2-c2ccc3nccnc3c2)n1`, the Potency result was “inactive”.

Consider `CN1CCN(c2ncc(-c3cc(Cl)cc(Cl)c3Cl)c(N)n2)CC1`, for which the Potency is 22.4 µM (active).

`CC(C)Nc1cc(-c2c[nH]c(C(=O)N[C@H](CO)c3cccc(Cl)c3)c2)c(Cl)cn1`: the Potency was 8.91 µM (active).

In the case of `N#Cc1c(NC(=O)c2cccc3ccccc23)sc2c1CCCC2`, the Potency is 0.562 µM (active).

Regarding `CCn1nnc2c(N3CCOCC3)nc(-c3ccc(NC(=O)Nc4ccc(C(=O)N5CCN(C)CC5)cc4)cc3)nc21`, the Potency entry was “inactive”.

`CC1=C[C@@H]2[C@@H]([C@@H](O)C[C@@]3(C)[C@H]2C[C@@H](C)[C@]3(O)C(=O)CO)[C@@]2(C)Cc3cnn(-c4ccccc4)c3C=C12`: the Potency is 8.91 µM (active).

`O=C(NC[C@H](O)CO)c1ccncc1Nc1ccc(I)cc1F`: the Potency is 31.6 µM (active).

Take `Cc1cc(C(=O)N2CCN(c3cccc(Cl)c3)CC2)n(-c2ccccc2)n1`: the Potency is 0.447 µM (active).

Turning to `COc1cc2ncnc(Nc3ccc(F)c(Cl)c3)c2cc1OCCCN1CCOCC1`, the Potency entry is “inactive”.

For the compound `O=C(c1ccc(OCCN2CCCCC2)cc1)c1c(-c2ccc(O)cc2)sc2cc(O)ccc12`, the Potency was 9.2 µM (active) and 31.6 µM (active).

For `Cc1cn(-c2cc(NC(=O)c3ccc(C)c(Nc4nccc(-c5cccnc5)n4)c3)cc(C(F)(F)F)c2)cn1`, the Potency result was “inactive”.

For the compound `CC(C)C(=O)Nc1ncc(-c2cc(C(F)F)nn2-c2c(Cl)cccc2Cl)s1`, the Potency was 22.4 µM (active).

On to `CNC1CCC(N(Cc2cccc(-c3ccncc3)c2)C(=O)c2sc3c(F)ccc(F)c3c2Cl)CC1` (stereo not drawn), for which the Potency was 7.08 µM (active).

Take `CCC[C@H](N[C@@H](C)C(=O)N1[C@@H]2CCCC[C@H]2C[C@H]1C(=O)O)C(=O)OCC`: the Potency result is “inactive”.

With `CNC(=O)Nc1ccc(-c2nc(N3CC4CCC(C3)O4)c3cnn(C4CCC5(CC4)OCCO5)c3n2)cc1`, the Potency is 0.282 µM (active).
